The text below walks through data of PubChem BioAssay (NCI).

Each structure is given as a SMILES string. The panel holds about 83,000 compounds, 20% with a hit somewhere; the sample as a whole holds those more often.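 The endpoint reported here, percent growth, reads 100 for growth as untreated, 0 for no net growth and -100 for all cells dead.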 Values without a mark were called inactive. The source made the active and inactive calls. How the source made its calls: active means growth percent below 10; inactive means the rest.

Some test systems named below: HCT-15 colon; HT29 colon; SNB-75 CNS; SNB-19 CNS; U251 CNS; PC-3 prostate; SK-MEL-5 melanoma; UACC-62 melanoma; LOX IMVI melanoma; SK-MEL-28 melanoma; SK-MEL-2 melanoma; EKVX NSCLC; SN12C renal; UO-31 renal; TK-10 renal; ACHN renal; CAKI-1 renal; A498 renal; CCRF-CEM leukemia; MOLT-4 leukemia.
Holding throughout (experiment): NCI-60 one-dose screen, 48 h (100 = growth as untreated, 0 = no growth, -100 = all killed)
What all share (settings): 10 µM unless noted

In the case of `Cc1ncc(C(=O)Nc2ccc(CN3CCN(C)CC3)c(C(F)(F)F)c2)cc1C#Cc1cnc(N)cc1C#N`, the growth with HCT-15 colon is -65.2% (active); with HT29 colon, -86.2% (active); in the test on SNB-75 CNS it was 37%; in the test with SNB-19 CNS, 74.4%; in the test on U251 CNS, -98.6% (active); in the test with PC-3 prostate, -55.6% (active). Also, the growth in the test on SK-MEL-5 melanoma is -100% (active); in the test with UACC-62 melanoma it was -83.7% (active); in the test on LOX IMVI melanoma it was -99.9% (active); in the test with SK-MEL-28 melanoma, -94.6% (active); in the test on SK-MEL-2 melanoma, -63.8% (active); with EKVX NSCLC it was 57.5%. Besides, the growth with SN12C renal was -5.62% (active); in the test with UO-31 renal, -96.8% (active); in the test with TK-10 renal, -54.7% (active); with ACHN renal it was -100% (active); with CAKI-1 renal, -88.2% (active); in the test on A498 renal it was -35.5% (active). Further, in the test on CCRF-CEM leukemia, the growth is 13.6%.

With `N#C/C(=C\c1ccc([N+](=O)[O-])s1)c1nc2cc(Cl)ccc2s1`, the growth in the test with HCT-15 colon is -45.9% (active); in the test on HT29 colon it was 33.7%; with SNB-75 CNS it was 49.7%; in the test with SNB-19 CNS it was 12.8%; in the test on U251 CNS it was 1.57% (active); in the test with PC-3 prostate, -0.522% (active). In addition, the growth with SK-MEL-5 melanoma was -94.4% (active); with UACC-62 melanoma it was 19.5%; in the test with LOX IMVI melanoma, -29.2% (active); in the test with SK-MEL-28 melanoma, 21.1%; with SK-MEL-2 melanoma it was -19.6% (active); in the test on EKVX NSCLC it was 7.23% (active). The growth in the test on SN12C renal was -27.5% (active); with UO-31 renal, -15.8% (active); in the test on TK-10 renal, 34.8%; with ACHN renal, -46.6% (active); with CAKI-1 renal it was 43.3%; in the test with A498 renal, 114%. Moreover, the growth with CCRF-CEM leukemia is 0.557% (active); in the test with MOLT-4 leukemia, 8.53% (active).

With `CN1CCN(CCNc2nccc(-c3c(-c4cccc(O)c4)nc4sccn34)n2)S1(=O)=O`, the growth is 50.6% with HCT-15 colon; 43.9% in the test on HT29 colon; 54.2% in the test with SNB-75 CNS; 115% in the test on SNB-19 CNS; 94.2% in the test on U251 CNS; 68.5% in the test with PC-3 prostate. The growth was 33% with SK-MEL-5 melanoma; 3.85% (active) in the test on UACC-62 melanoma; 23.8% in the test with LOX IMVI melanoma; 15% in the test with SK-MEL-28 melanoma; -24.9% (active) in the test on SK-MEL-2 melanoma; 99.1% in the test with EKVX NSCLC. The growth in the test on SN12C renal is 70.3%; with UO-31 renal it was 56.2%; in the test on TK-10 renal, 94.1%; with ACHN renal it was 37.4%; in the test with CAKI-1 renal, 61.8%; with A498 renal, 119%. In addition, in the test with CCRF-CEM leukemia, the growth was 76.7%.

For `O=C(NNc1nc2c(F)cccc2n2cccc12)c1cnccn1`, the growth in the test with HCT-15 colon is 26.3%; in the test with HT29 colon, 24.3%; in the test on SNB-75 CNS it was 74.3%; in the test with SNB-19 CNS, 23.9%; with U251 CNS, 18.7%; in the test with PC-3 prostate, 36.2%. The growth in the test with SK-MEL-5 melanoma was 5.96% (active); in the test with UACC-62 melanoma it was 16.5%; in the test with LOX IMVI melanoma it was -32.6% (active); with SK-MEL-28 melanoma, 8.95% (active); in the test on SK-MEL-2 melanoma, 48.7%; in the test on EKVX NSCLC, 18.5%. Also, the growth in the test with SN12C renal is 34.3%; in the test on UO-31 renal, 8.05% (active); in the test on TK-10 renal, 48.9%; in the test on ACHN renal, 4.68% (active); in the test with CAKI-1 renal it was 17.6%; in the test on A498 renal it was 54.3%. Besides, in the test with CCRF-CEM leukemia, the growth was 10.8%.

Take `COC(=O)C(CC=O)C(=O)C(=O)Nc1cccc(C(F)(F)F)c1` (stereo unspecified): the growth in the test with HCT-15 colon is 108%; in the test with HT29 colon, 99.1%; with SNB-75 CNS, 92.8%; in the test on SNB-19 CNS, 102%; in the test with U251 CNS it was 79.2%; with PC-3 prostate, 95.7%. The growth is 99.9% in the test on SK-MEL-5 melanoma; 89.7% with UACC-62 melanoma; 85.9% in the test on LOX IMVI melanoma; 120% with SK-MEL-28 melanoma; 109% in the test on SK-MEL-2 melanoma; 92.1% with EKVX NSCLC. In addition, the growth is 92.2% in the test on SN12C renal; 86.6% in the test with UO-31 renal; 102% with TK-10 renal; 105% with ACHN renal; 97.7% with CAKI-1 renal; 83.4% in the test with A498 renal.

As to `CC(c1ccccc1)C(C(=O)c1ccccc1)c1ccccc1` (stereo unspecified), the growth in the test on HCT-15 colon is 107%; in the test on HT29 colon, 75.4%; in the test with SNB-75 CNS, 63.9%; in the test on SNB-19 CNS it was 91%; in the test with U251 CNS, 96.3%; in the test with PC-3 prostate it was 94.8%. The growth was 98.5% in the test on SK-MEL-5 melanoma; 94% in the test on UACC-62 melanoma; 82.3% in the test with LOX IMVI melanoma; 94% with SK-MEL-28 melanoma; 85.1% with SK-MEL-2 melanoma; 98.5% in the test with EKVX NSCLC. The growth in the test with SN12C renal was 88.5%; with UO-31 renal, 119%; in the test on TK-10 renal, 66.2%; in the test with ACHN renal, 48.9%; with CAKI-1 renal, 89.2%; in the test with A498 renal it was 93.3%.

Regarding `COc1ccc2[nH]c(O)c(/C=c3/cc4c(c(-c5ccc(F)cc5)n3)=Nc3ccccc3-4)c2c1`, the growth in the test with HCT-15 colon is 26.7%; with HT29 colon, -29.8% (active); in the test on SNB-75 CNS, 82.6%; in the test with SNB-19 CNS it was 78%; in the test with U251 CNS, 66.3%; in the test with PC-3 prostate, 85%. The growth in the test on SK-MEL-5 melanoma is 72.1%; in the test with UACC-62 melanoma, 90.2%; with LOX IMVI melanoma it was 68.9%; with SK-MEL-28 melanoma it was 93.9%; with SK-MEL-2 melanoma it was 103%; in the test with EKVX NSCLC it was 74.1%. Besides, the growth was 88.6% with SN12C renal; 72.5% with UO-31 renal; 107% in the test with TK-10 renal; 92.2% in the test on ACHN renal; 87% in the test with CAKI-1 renal; 70.2% with A498 renal.

`NS(=O)(=O)c1ccc(CCN2C(=O)C3C(C2=O)C2(Cl)C(Cl)=C(Cl)C3(Cl)C2(Cl)Cl)cc1` (stereo unspecified): the growth was 90.5% with HCT-15 colon; 85.8% with HT29 colon; 88% in the test on SNB-75 CNS; 101% in the test with SNB-19 CNS; 104% with U251 CNS; 42.3% with PC-3 prostate. Moreover, the growth is 92.9% with SK-MEL-5 melanoma; 75.2% in the test with UACC-62 melanoma; 92.1% in the test on LOX IMVI melanoma; 108% in the test with SK-MEL-28 melanoma; 99% in the test on SK-MEL-2 melanoma; 93% in the test with EKVX NSCLC. In addition, the growth in the test with SN12C renal is 99.9%; in the test with UO-31 renal, 85.8%; in the test on TK-10 renal it was 110%; in the test on ACHN renal it was 111%; with CAKI-1 renal it was 71.7%; with A498 renal, 114%. Also, the growth is 49.6% in the test with CCRF-CEM leukemia and 88.3% in the test with MOLT-4 leukemia.
